# Assay results from PubChem BioAssay (NCI).
# The panel holds about 83,000 compounds, 20% with a hit somewhere; the sample as a whole holds those more often.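 In brief: 96-well plates, 48 h treatment, single concentration, percent growth endpoint.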 A number with no mark means an inactive call. Activity calls are given as the source filed them. How the source made its calls: active means growth percent below 10; inactive means the rest.
# How the values were obtained:
# Assay in all cases: NCI-60 one-dose screen, 48 h (100 = growth as untreated, 0 = no growth, -100 = all killed)
# NCI-H23 lung = conditions: 10 µM unless noted
# NCI-H322M lung = conditions: 10 µM unless noted
# HOP-62 NSCLC = conditions: 10 µM unless noted
# NCI-H460 lung = conditions: 10 µM unless noted
# NCI-H522 lung = conditions: 10 µM
# A549/ATCC NSCLC = conditions: 10 µM unless noted
# 786-0 renal = conditions: 10 µM unless noted
# HOP-92 NSCLC = conditions: 10 µM unless noted
# COLO 205 colon = conditions: 10 µM unless noted
Compound,growth (NCI-H23 lung),growth (NCI-H322M lung),growth (HOP-62 NSCLC),growth (NCI-H460 lung),growth (NCI-H522 lung) [%],growth (A549/ATCC NSCLC),growth (786-0 renal),growth (HOP-92 NSCLC),growth (COLO 205 colon)
COc1ccc(/C=C2\SC(=O)N(CN3CCN(c4cc5c(cc4F)c(=O)c(C(=O)O)cn5C4CC4)CC3)C2=O)cc1,96.9%,112%,109%,104%,94.2,99.4%,93.1%,–,–
CCN1CCN(c2ccc(Nc3ncc4ccc5ncn(C(C)C)c5c4n3)nc2)CC1,-26.1% (active),1.51% (active),-7.69% (active),-30.3% (active),–,9.87% (active),9.21% (active),13.9%,-40.4% (active)
c1ccc(-c2n(Cc3ccc4ccccc4n3)c3ccccc3[n+]2Cc2ccc3ccccc3n2)cc1,-5.45% (active),14.3%,-1.08% (active),1.2% (active),–,13.7%,11.9%,-18.8% (active),-69.2% (active)
COc1cc(OCc2cccc(-c3ccc(C(O)c4nccs4)cc3)c2C)cc(OC)c1C=O (stereo not given),42.1%,92.1%,47.9%,38.8%,47.3,40.2%,48.2%,–,–
COc1cc2cc(Oc3ccc(NC(=O)Nc4ccc(Cl)c(C(F)(F)F)c4)cc3)c(C)nc2cc1OCCN1CCCCC1,-80.4% (active),8.09% (active),85.6%,-82% (active),–,-54.4% (active),-89.3% (active),37.4%,-81.4% (active)
COc1ccc(S(=O)(=O)c2ccc(C(N)=O)cc2)cc1NC(=O)c1[nH]c(C)c2c1CCCCC2=O,58.7%,68.5%,38.8%,70.3%,42.7,87.7%,60%,–,–
O=c1c2c(=NCCN3CCCC3)cc3c(=O)n(CCCN4CCOCC4)c(=O)c4ccc(c(O)n1CCCN1CCOCC1)c2c4-3,-49% (active),-10.8% (active),-17.3% (active),-8.16% (active),–,6.22% (active),1.28% (active),-4.88% (active),-55.8% (active)
COc1ccc(/C=N\N2CCOCC2)cc1OC1CCCC1,99%,107%,97%,105%,95.6,99.8%,93.6%,–,–
COc1cc2nc(SCc3cc(OC)c(OC)c(OC)c3)n(-c3ccccc3OC)c(=O)c2cc1OC,79.9%,85.1%,93.2%,83.4%,–,88%,91.4%,65.8%,118%
O=C1N/C(=C\c2ccccc2)c2ncccc21,95%,95.8%,100%,113%,86.9,106%,98.7%,–,–
CCC(=O)Nc1nnc(Cc2ccc(OC)c(OC)c2)s1,60.4%,24.9%,-67.2% (active),-43.7% (active),–,-55% (active),9.21% (active),32.6%,28.2%
COc1cc(Cn2cc(F)c(=O)[nH]c2=O)cc(OC)c1,103% [50 µM],99% [50 µM],88.2% [50 µM],103% [50 µM],–,102% [50 µM],97.5% [50 µM],101% [50 µM],117% [50 µM]
O=C(N/N=C/c1ccc(OC(F)F)c(OC2CCCC2)c1)c1cnn2c1NC(c1ccccc1)C2 (stereo not given),97.5%,92.6%,84.9%,82.4%,78.8,73.8%,89.2%,–,–
O=C(N/N=C(\CS(=O)(=O)c1ccccc1)c1cc2cc(Br)ccc2oc1=O)c1ccccc1,101%,104%,114%,99.7%,94.9,95.3%,106%,–,–
O=C1NC(=O)C(CSc2ccccc2)(c2ccccc2)N1 (stereo not given),97.7%,86.5%,97.3%,118%,–,92.4%,103%,90.8%,98%
CCN(CC)c1ccc(/C=C(\C#N)c2cc3ccccc3[nH]2)cc1,79.2%,88.7%,77.7%,24.4%,–,39.4%,80%,97%,45.3%
Nc1cccc2c(=S)c3ccccc3[nH]c12,95.9%,92.1%,82.7%,95.7%,–,108%,106%,98.4%,114%
CC(C)(C)[Si](C)(C)OC1[C@@H](CNC(=O)NC(=O)CCl)O[C@@H](n2cnc3c(N)ncnc32)[C@H]1O[Si](C)(C)C(C)(C)C (stereo not given in full),-72.4% (active),111%,-60.1% (active),-82.4% (active),–,-22.3% (active),-55.4% (active),-79.2% (active),-16.8% (active)
COc1ccc(S(=O)(=O)ON=C2C=C(C)C(=O)C(C)=C2)cc1,98.2%,103%,106%,106%,–,105%,93.1%,59.4%,89.2%
O=C(CC(O)c1ccccc1)Nc1ccccn1 (stereo not given),98.6%,93.3%,103%,112%,96,95.8%,102%,–,–
O=c1[nH]c(-c2ccncc2)nc2sc3c(c12)CCCCCC3,88.5%,59.4%,52.2%,30.4%,–,43.7%,80.4%,-25.1% (active),106%
COc1ccc(-c2c(-c3cc4c(c(OC)c3OC)OCO4)noc2N)cc1,42.5%,54.2%,35.7%,13.2%,–,24.1%,38.4%,15.3%,-2.51% (active)
CC(=O)Nc1ccc(Sc2ccc([N+](=O)[O-])o2)cc1,39.9%,98.3%,68.4%,46.9%,–,65.1%,50.7%,40.2%,-67.3% (active)
COc1ccccc1/C=C/C(=O)/C=C/c1ccccc1O,-11.3% (active),24.9%,62%,-58.2% (active),30.1,6.86% (active),-44% (active),–,-48.6% (active)
O=C(O)c1ccccc1Oc1cc(-c2ccco2)nc(OCCBr)n1,105%,100%,101%,110%,103,94.2%,100%,–,109%
COc1cc(/C=N/NC(=O)c2cnn3c2NC(c2ccccc2)C3)cc(OC)c1OC (stereo not given),102%,84%,71.2%,26.7%,35.5,64.8%,88%,–,–
O=[N+]([O-])c1cc2c(cc1Br)-c1ccccc1C2,84.7%,115%,81.4%,102%,77.6,90.9%,88.4%,–,84.6%
COc1ccccc1CNCCCCCCCCCCCCN1C(=O)c2ccc3c4c(ccc(c24)C1=O)C(=O)N(CCCCCCCCCCCCNCc1ccccc1OC)C3=O,-47.6% (active),111%,54.5%,35.5%,87,75.4%,-73.7% (active),–,109%
